Bioassay records from PubChem BioAssay.
Shown is part of a subset that was picked to be rich in hits.
AmpC no deterg – inhibitors of E. coli AmpC beta-lactamase without detergent; P00811; AmpC nitrocefin hydrolysis, absorbance 480 nm, 0.0001% Triton; Potency, µM (highest dose often 57.1 µM), without a hit: at the highest dose activity change, negative = inhibition, usual class: inhibitors; 330,000 tested, 0.52% active; AID 485341;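 note: potency is the fitted concentration of half-maximal effect; plate controls were no compound for no effect and no enzyme for full effect; nearly all actives have a fitted effect of over 20% in size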
Target sequence (P00811 whole entry, looked up): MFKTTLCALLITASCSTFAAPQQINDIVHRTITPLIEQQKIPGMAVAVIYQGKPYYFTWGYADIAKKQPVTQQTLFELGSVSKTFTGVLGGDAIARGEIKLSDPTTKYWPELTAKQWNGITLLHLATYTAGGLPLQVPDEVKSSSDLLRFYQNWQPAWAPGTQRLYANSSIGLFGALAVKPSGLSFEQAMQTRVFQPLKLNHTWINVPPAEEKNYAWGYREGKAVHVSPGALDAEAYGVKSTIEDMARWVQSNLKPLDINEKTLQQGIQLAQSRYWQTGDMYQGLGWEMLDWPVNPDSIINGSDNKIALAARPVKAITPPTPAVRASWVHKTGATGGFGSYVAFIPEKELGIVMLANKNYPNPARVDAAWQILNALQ
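20 mM phosphate pH 7.0 + 0.01% (detergent screen) or 0.0001% Triton X-100; 5.3 nM AmpC reagent; cpd preinc 15 min RT; nitrocefin (800 uM stock) to start; A480 q20 s × 4 min; Activity was normalised to no-enzyme and no-compound control wells.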
Cycloheximide cs – affects cycloheximide protein synthesis inhibition readout, counter-screen; AID 2314; cell reporter, cycloheximide protein synthesis inhibition counterscreen; max response, %; 300,000 tested, 12% active; in the data active = max response mostly above about 13%, no sharp cut-off; inactive = mostly below about 14%; note: read at 38.3 µM for the half of the compounds with a filed dose; 0% is about no effect
SARS PLpro yeast – blocks SARS-CoV papain-like protease in a yeast assay; Potency, µM (series often up to 32.9 µM), for inactives: top-dose activity, positive = growth rescue, usual class: activators; 330,000 tested, 0.19% active; S. cerevisiae expressing SARS-CoV PLpro, growth rescue; AID 485353; calls by dose curve; note: potency is the fitted concentration of half-maximal effect; 0% is about no effect; nearly all actives have a fitted effect of over 55% in size
AMA1-RON2 inh – disrupts binding of P. falciparum AMA1 to RON2; AlphaScreen AMA1-biotinylated RON2 peptide binding; Potency, µM (top dose mostly 58.2 µM), inactives show top-dose activity change, negative = inhibition, hits mostly inhibitors; 360,000 tested, 0.2% active;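 note: potency is the fitted concentration of half-maximal effect; 0% = vehicle wells and -100% = peptide control; nearly all actives have a fitted effect of over 45% in size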
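AMA1 (3D7) with his tag at 25 nM final met compounds first, then biotinylated RON2 peptide at 25 nM; detection used donor plus acceptor beads, 10 µg/mL apiece, read by AlphaScreen after 30 min at room temperature.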
Shiga toxin inh – blocks Shiga toxin action in Vero cells; Vero cells, Shiga toxin protein synthesis inhibition reporter; inhibition, % at 38.7 µM; 290,000 tested, 9.2% active; in the data active = inhibition mostly above about 28%, no sharp cut-off; inactive = mostly below about 43%; note: 0% is about no effect
AmpC inh detg – blocks E. coli AmpC beta-lactamase in detergent assay; 370,000 tested, 0.041% active; Potency, µM (doses to about 114 µM), inactives show at the highest dose activity change, negative = inhibition, most hits filed as inhibitors; AmpC hydrolysis of nitrocefin, absorbance 480 nm, 0.01% Triton; P00811;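 note: potency is the fitted concentration of half-maximal effect; 0% = no-compound wells and -100% = no-enzyme wells; nearly all actives have a fitted effect of over 25% in size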
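AmpC (5.3 nM in the dispensed reagent) in 20 mM phosphate pH 7.0 with 0.01% (detergent screen) or 0.0001% Triton X-100 was preincubated with compounds for 15 min at room temperature. Nitrocefin was then added from an 800 uM solution, and hydrolysis was followed at 480 nm.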
Starred values were filed as active, the others as inactive; ? = inconclusive; / = no result shown; + = active, no number; [ ] = dose if it differs, or a comment. Unless noted, calls come from the whole dose curve; as a rule, active = well fitted curve in the direction sought with a large enough effect; inconclusive = small, poorly fitted or top-dose-only effect, or another doubt; inactive = no such curve, though single readings can be large; an effect the other way counts as inactive or inconclusive.

SMILES	AmpC no deterg	Cycloheximide cs	SARS PLpro yeast	AMA1-RON2 inh	Shiga toxin inh	AmpC inh detg
CCCCCOC(=O)Nc1nnc(CCCCC)s1	-30%	-3	-4%	19%	-24	2%
COc1ccc(N2C(=O)CCC(C(=O)N3CCCCC3)C2c2ccc(F)cc2)cc1 (stereo not given)	53%	-3	3%	4%	9	-4%
CCOc1ccc(/C=C/C2=NNC(=O)CC2)cc1	-4%	23*	-1%	16%	53*	4%
O=C(NN=C1CCCC1)c1ccccc1[N+](=O)[O-]	-21%	4	4%	68%	-10	1%
Cc1ccnc(SCc2cn3c(C)cccc3n2)n1	-8%	26*	1%	-7%	59	0%
CC(C)CC(=O)Nc1ccc2nn(-c3ccccc3)nc2c1	-18%	66*	-14%	-3%	53*	1%
CCOc1ccc(-n2nnnc2SCC(=O)N2CCOCC2)cc1	-19%	-1	-9%	-12%	10	-9%
O=C(Cc1ccc(Cl)cc1)Nc1ccc2oc(=O)ccc2c1	-38%	-6	-1%	14%	7	4%
CCOC(=O)c1cnc(SCC#N)nc1N	-7%	7	1%	25%	13	-3%
Cc1nc2ccc(NC(=O)c3ccccc3)cc2c(=O)n1Cc1ccc(F)cc1	/	/	/	-2%	/	/
COc1ccc(CCC(=O)N2CCc3ccccc32)cc1	-9%	41*	8%	7%	133*	3%
CCCCCCN1CC(O)=C(c2ccccc2)C1=N	-21%	6	0%	14%	-7	-10%
COc1ccc(-n2nnnc2SCC(=O)N2C(C)CCCC2C)c(OC)c1 (stereo not given)	19%	-4	2%	-7%	7	-7%
N/C(=N\OC(=O)c1cc(Cl)ccc1Cl)c1cccnc1	-12%	34*	2%	0%	56	-7%
CC(C)C(N)c1csc(Nc2ccc(C(F)(F)F)cn2)n1 (stereo not given)	/	/	/	106%	/	/
Brc1ccc(-c2csc(-c3ccncc3)n2)cc1	-1%	17	-34%	22%	42*	1%
O=C(CNC1CC1)Nc1cc(C(F)(F)F)ccc1Cl	-5%	13	-1%	-12%	12	2%
Cc1ccc2oc(-c3cccc(NC(=S)NC(=O)/C=C/c4ccco4)c3)nc2c1	-29%	52*	0%	-10%	69*	-14%
CC(C)(C)c1ccc(-c2nc3cc(N)ccc3o2)cc1	31%	51*	-13%	3%	94*	1%
CCCCNC(=S)N1CCN(c2ccc(C(C)=O)cc2)CC1	-5%	5	-2%	0%	7	-14%
CCOC(=O)N1CCN(c2nc(-c3ccc(Cl)cc3)cs2)CC1	-1%	36*	-5%	-9%	46*	-1%
Cc1cc(O)c(C(=O)/C=C/c2ccccc2)c(=O)o1	-56%	14	1%	79%	44*	2%
CCOc1ccc(NC(=O)N(CCN(C)C)C(C)c2cccnc2)cc1 (stereo not given)	-5%	-1	1%	-6%	0	1%
O=C(CSc1nc2nc3c(cc2c(=O)n1-c1ccccc1)CCCC3)Nc1ccccc1	-23%	7	-21%	0%	19	?
O=C(NCCc1ccc(Cl)cc1)C1CCN(C(=O)N2CCOc3ccccc32)CC1	174%	2	?	5%	-8	-15%
SMILES	AmpC no deterg	Cycloheximide cs	SARS PLpro yeast	AMA1-RON2 inh	Shiga toxin inh	AmpC inh detg
c1cncc(-c2noc(C34CC5CC(CC(C5)C3)C4)n2)c1	1%	22*	0%	3%	36*	-7%
CCOC(=O)Cc1csc(NC(=O)c2cnc3sc(C)cn3c2=O)n1	-13%	43*	-5%	6%	88*	-1%
O=[N+]([O-])c1ccc(N(c2ccccc2)c2ccccc2)cc1	-26%	-2	-27%	165%	4	2%
CS(=O)(=O)n1nc(-c2ccc(Cl)cc2)nc1SCc1ccccc1	-42%	39*	-31%	14%	73*	-7%
Cc1ccc(S(=O)(=O)N(CC(=O)NCCC2=CCCCC2)Cc2ccccc2)cc1	45%	-5	-25%	3%	17	-1%
CSc1nsc(SCC(=O)Nc2cccc(C(C)=O)c2)n1	-9%	9	-6%	14%	26	-4%
CCCc1nn(C)c(C(=O)Nc2cccc(CC)c2)c1Cl	19%	18*	8%	104%	+	?
CN(C)S(=O)(=O)c1ccc(C(=O)Nc2ccc3c(c2)CCC3)cc1	-8%	29*	-1%	4%	33*	0%
N/C(=N\OC(=O)c1ccc2c(c1)OCO2)c1cccnc1	0%	21*	-2%	0%	58*	-5%
O=C(Nc1cccc([N+](=O)[O-])c1)c1ccc2c(c1)C(=O)N(c1ccccn1)C2=O	-34%	-6	4%	3%	-1	-12%
CCOc1ncccc1C(=O)Nc1nc(SC)ns1	-16%	28*	0%	0%	66*	-11%
CSc1sccc1/C=N/NC(=O)c1ccncc1	-13%	17	1%	95%	+	?
Nc1ccc2ncccc2c1	-8%	48*	10%	18%	136*	-1%
CCN1CCN(c2cc(N3CCN(C(=O)c4ccco4)CC3)c3c4c(onc24)-c2ccccc2C3=O)CC1	147%	1	-16%	22µM*	-11	-13%
Cc1cc(-c2nnc(SCC(=O)Nc3ccc(Cl)cn3)n2N)n[nH]1	-8%	10	2%	-2%	-6	-6%
O=C(C1=C[C@@H](c2csc3ccccc23)C[C@@H](OCc2ccc(CO)cc2)O1)N1CCN(Cc2ccccc2)CC1	77%	-2	-3%	-27%	-6	8%
CC(C)(C)c1ccc(/C=N/N2CCN(c3ccccn3)CC2)cc1	-9%	9	0%	?	21	-3%
C/C(=N\NC(=O)CCn1nnc2ccccc21)c1ccco1	-19%	19*	2%	10%	35	?
Cc1cccc(N2CCN(C(=O)C3COc4ccccc4O3)CC2)c1C (stereo not given)	-8%[2.29 µM]	24*	-4%	-18%	52*	-4%
Nc1ccc(-c2nnn(Cc3ccccc3F)n2)cc1	-13%	32*	-2%	4%	55*	?
COCC(=O)n1nc(-c2ccc(Cl)cc2)nc1NCc1ccc(F)cc1	-21%	38*	-1%	15%	48*	-8%
CCN(C(=O)c1cc2cccc(OC)c2oc1=O)c1ccccc1	-19%	53*	4%	-1%	168*	?
Nc1nc2c(s1)COc1ccccc1-2	-17%	14*	-7%	15%	42	6%
Cc1ccc(CNC(=O)c2ccc(NC(=O)C3=CSCCO3)cc2)cc1	-17%	15	8%	-3%	28*	2%
O=C(Nc1ccccc1Cl)O/N=C/c1ccc(F)cc1	/	/	/	20%	/	/
